# Experimental data published in PubChem BioAssay AID1851 (National Center for Advancing Translational Sciences (NCATS), 2009).
# Several values for one entry are separate records, joined by “and”; a condition that tells them apart may be missing. Equal values may be shown once. In all, about 16,000 compounds went through this assay and about 5,700 (36%) were called active. Inconclusive results (about 24%) are left out. Some of the results follow. A number with no mark means an inactive call. Calls come from the whole dose curve; as a rule, active = well fitted curve in the direction sought with a large enough effect; inconclusive = small, poorly fitted or top-dose-only effect, or effect the other way; inactive = no such curve, though single readings can be large or run the other way.
# Target: Cytochrome P450 1A2 (Homo sapiens) (UniProt P05177)
# Test: Cytochrome panel assay with activity outcomes
# Conditions: recombinant CYP, pro-luciferin dealkylation, luminescence, p450-cyp1a2; series mostly up to 57.1 µM
# % is set by controls: 0 for no effect and ±100 for the full control effect.
# Chain of Cytochrome P450 1A2 (Homo sapiens) (P05177 whole entry, looked up): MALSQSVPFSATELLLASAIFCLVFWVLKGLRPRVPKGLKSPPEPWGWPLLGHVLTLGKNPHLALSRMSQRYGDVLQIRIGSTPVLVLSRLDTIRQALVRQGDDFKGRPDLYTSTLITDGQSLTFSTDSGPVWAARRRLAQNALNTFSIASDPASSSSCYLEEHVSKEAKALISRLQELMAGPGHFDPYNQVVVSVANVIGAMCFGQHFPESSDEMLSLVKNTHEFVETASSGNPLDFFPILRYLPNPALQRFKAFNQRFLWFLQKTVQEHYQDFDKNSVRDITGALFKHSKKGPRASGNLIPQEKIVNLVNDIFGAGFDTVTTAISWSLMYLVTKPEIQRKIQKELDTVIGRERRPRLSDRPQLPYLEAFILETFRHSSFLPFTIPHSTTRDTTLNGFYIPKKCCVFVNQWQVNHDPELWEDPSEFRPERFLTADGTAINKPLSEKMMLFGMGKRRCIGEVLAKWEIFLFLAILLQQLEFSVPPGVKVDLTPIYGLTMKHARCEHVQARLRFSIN
Compound,"activity, negative = inhibition",AC50
NCCc1c[nH]c2ccccc12,–,3.16 µM (active)
C[n+]1c(/C=C\c2ccc(O)c3ncccc23)[se]c2ccccc21,-22.7% [at 2.29 µM],–
N=C(N)SCc1ccc(Cl)c2ccccc12 (tested in a mixture with another compound),–,251 nM (active) and 158 nM (active)
O=[N+]([O-])O[C@H]1CO[C@H]2[C@H]1OC[C@@H]2O[N+](=O)[O-],–,inactive
COc1cccc2c1[C@H](CO)N1[C@H](C#N)[C@@H]3C[C@H](C(=O)O)[C@@H]([C@@H]1C2)N3C,-21% [at 2.29 µM],–
O=C(C1CC(=O)N(C2CCCC2)C1)N1CCC2(CC1)OCCO2 (configuration not stated),–,inactive
CCN(CC)c1ncnc2c1ncn2[C@@H]1O[C@@H](COP(=O)(O)OP(=O)(O)C(Br)(Br)P(=O)(O)O)[C@H](O)[C@@H]1O,–,inactive
C1CCc2nnnn2CC1,–,inactive
CCC(=O)O[C@H]1CC[C@H]2[C@@H]3CCC4=CC(=O)CC[C@]4(C)[C@H]3CC[C@]12C,–,inactive
Oc1ccc2c3c1O[C@H]1c4[nH]c5ccccc5c4C[C@]4(O)[C@H](C2)N(CC2CC2)CC[C@@]314,–,inactive
Clc1ccccc1-c1cncnc1NCCc1cnc[nH]1,–,1.58 µM (active)
C[N+]1(C)C2CC[C@H]1CC(OC(=O)[C@@H](CO)c1ccccc1)C2 (some centres not stated),5.51% [at 11.4 µM],–
CS(=O)(=O)Nc1ccc(Cc2noc(-c3ccc4[nH]cc(CCN)c4c3)n2)cc1,–,0.0316 µM (active)
O=C(CCCN1CCC(n2c(=O)[nH]c3ccccc32)CC1)c1ccc(F)cc1,-11% [at 25.6 µM],–
COc1ccc2c(c1)CN([C@H](C)[C@@H]1CC[C@@H]3[C@H]4CC[C@H]5C[C@@H](O)CC[C@@]5(C)[C@H]4CC[C@]31C)CO2,-17.9% [at 2.29 µM],–
CC(=O)O[C@H]1CC[C@@]2(C)C(=CC[C@@H]3[C@H]2CC[C@]2(C)C(=O)CC[C@H]32)C1,-16.8% [at 25.6 µM],–
CC[n+]1c(/C=C/N(C)c2ccccc2)sc2ccc(Cl)cc21,–,4.47 µM (active)
CS(=N)(=O)CC[C@@H](N)C(=O)O (some centres not stated),–,inactive
NC[C@H](CS(=O)(=O)O)c1ccc(Cl)cc1,–,inactive

Compound,"activity, negative = inhibition",AC50
O[C@H](CN1CC1)[C@@H](O)CN1CC1,1.6% [at 11.4 µM],–
C[C@H](Br)C(=O)c1ccc2cc(Br)c3ccccc3c2c1,–,0.158 µM (active)
C[C@@]12CC[C@H]3[C@@H](CCC4=CC(=O)CC[C@]43C)[C@H]1CC[C@H]2C(=O)CO,–,inactive
C/C(=N\OC(=O)NC(C)C)c1sc(-c2ccc(Cl)cc2)nc1C,–,1.12 µM (active)
COC(=O)c1[nH]c2ccc(Br)cc2c1NC(=O)Oc1ccccc1,–,0.0631 µM (active)
CC(O)(CS(=O)(=O)c1cccc(C(F)(F)F)c1)C(=O)Nc1ccc(C(F)(F)F)cc1 (configuration not stated),–,inactive
O=C(Nc1ccccc1)N1CCC2(CC1)CCN(C(=O)Oc1ccccc1)CC2,–,inactive
CCCN1CCC[C@H](c2cccc(O)c2)C1,–,inactive
O=C(Oc1ccccc1)N1CCC2(CCCN(Cc3nccs3)C2)CC1,–,inactive
C[C@]12N[C@@H](Cc3ccccc31)c1ccccc12,–,inactive
O=C1CN=C(c2cccs2)c2c(sc3c2CCCC3)N1,–,15.8 µM (active)
N=C(N)n1cc(/C=N\N=C(N)N)cn1,7.8% [at 2.29 µM],–
CC(C)c1nccn1Cc1ccc(Cl)cc1Cl,-14.7% [at 11.4 µM],–
C[N+](C)(C)CC#CCN1CCCC1=O,–,inactive
O=C(O)[C@@H]1C[C@H]1[C@@H](NP(=O)(c1ccccc1)c1ccccc1)c1ccccc1,–,inactive
O=C(O)[C@H]1[O][Sb][O][C@@H](C(=O)O)C1O (some centres not stated),-15% [at 2.29 µM],–
Cc1cccc([C@H](C)c2cnc[nH]2)c1C,–,0.158 µM (active)
C=C[C@@H]1CN2CC[C@H]1C[C@H]2[C@H](O)c1ccnc2ccccc12,-18.2% [at 11.4 µM],–
CN1CC[C@@]2(CCCN(C(=O)c3csnn3)C2)C1,–,inactive

Compound,"activity, negative = inhibition",AC50
Cc1ccc(NC(=[OH+])c2cc3ccccc3cc2O)c(C)c1.Cc1ccc(NC(=[OH+])c2cc3ccccc3cc2O)c(C)c1.[Ni],–,0.251 µM (active)
CC(O)(CS(=O)(=O)c1cccc(C(F)(F)F)c1)C(=O)Nc1cccc(C(F)(F)F)c1 (configuration not stated),–,inactive
O=C(c1csnn1)N1CCC2(CC1)CN(Cc1ccncc1)C2,–,10 µM (active)
Cc1cc(C)c(-n2c(O)c(C=NCCN3CCOCC3)c(=O)[nH]c2=O)c(C)c1,–,inactive
CNC[C@H](O)c1ccc(O)cc1,-7.35% [at 25.6 µM],–
COc1ccc(C[C@H]2NC[C@H](O)[C@@H]2OC(C)=O)cc1,–,inactive
C[C@H]1CC[C@@]2(NC1)O[C@@H]1C[C@@H]3[C@@H]4CC=C5C[C@@H](O)CC[C@]5(C)[C@@H]4CC[C@]3(C)[C@H]1[C@@H]2C,-1.04% [at 11.4 µM],–
CCOC(=O)N(c1ccccc1)P1(=S)OCCO1,–,20 µM (active)
NC[C@@H](O)CSP(=O)(O)O,-2.54% [at 11.4 µM],–
C[C@H]1CC[C@@]2(NC1)O[C@@H]1C[C@H]3[C@@H]4CC=C5C[C@@H](O)CC[C@]5(C)[C@@H]4CC[C@]3(C)[C@@H]1[C@@H]2C,–,inactive
N[C@H](Cc1o[nH]c(=O)c1Cl)C(=O)O,–,inactive
CC[C@@]1(c2ccc(N)cc2)CCC(=O)NC1=O,–,inactive
C[C@@H]1CC[C@@H]2N(C1)C[C@H]1[C@@](O)([C@H](O)C[C@]3(O)[C@H]4CC[C@H]5[C@]6(O)O[C@]4(C[C@]13O)[C@@]5(C)CC[C@@H]6O)[C@@]2(C)O,-15.8% [at 11.4 µM],–
C[C@H](NC(C)(C)C)C(=O)c1cccc(Cl)c1,–,inactive
CNC(=S)NC1CC2CCCC(C1)N2CC(C)C (configuration not stated),–,inactive
N[C@@H]1CCc2cc(O)c(O)cc2C1,–,inactive
Cc1ccccc1OCCN=Cc1c(O)n(C)c(=O)n(C)c1=O,–,12.6 µM (active)
CC(C)[C@@]1(NC(=O)[C@@H]2C[C@H]3c4cccc5[nH]cc(c45)C[C@@H]3N(C)C2)O[C@@]2(O)[C@H]3CCCN3C(=O)[C@H](Cc3ccccc3)N2C1=O,–,inactive
CSC([N-]/N=C/c1cccc(C)n1)=[S]=[Cu].CS[C@H]([S-])[N-]/N=C/c1cccc(C)n1,–,0.631 µM (active)
